We go through 9 compounds from PubChem BioAssay.

Activity calls are given as the source filed them.

The nature of test [1]: E. coli DRC41 culture turbidity changes, primary screen, E. coli filamentation inducer project, strain DRC41, OD650, 48 h (AID 1152).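 Also: E. coli MC1000 strain DRC41 lacking acrAB efflux pump and sulA.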 As to conditions: E. coli DRC41 (acrAB sulA), higher = more signal, called active from +8 up or from −8 down.
The nature of test [2]: small-molecule binders of probe aLefty1, primary screen, biochemical, small-molecule microarray, 635/667 nm fluorescence (AID 1153).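 Also: score merges spot fluorescence with signal-to-noise ratio from the scanned slide images.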 As to conditions: higher = more signal.
A short description of test [3]: PSAC antagonists in infected red cells, primary screen, cell-based, P. falciparum Indochina, OD700, 1 h (AID 1154). As to conditions: P. falciparum Indochina infected RBC osmotic lysis, higher = more signal, called active from +8 up or from −8 down.
Test [4] in a line: PSAC antagonists in infected red cells, primary screen, cell-based, P. falciparum Indochina, OD700, 2 h (AID 1155).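 Also: lysis reports solute entry through the parasite surface anion channel PSAC; channel blockers reduce lysis of infected cells.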 Conditions: P. falciparum Indochina infected erythrocytes, osmotic lysis OD700; higher = more signal, called active from +8 up or from −8 down.
The nature of test [5]: osmotic lysis modulators in infected erythrocytes, primary screen, PSAC antagonist project, cell-based, P. falciparum Indochina, OD700, 3 h (AID 1156). Conditions: higher = more signal, called active from +8 up or from −8 down.
Test [6] can be described thus: PSAC antagonists in infected red cells, primary screen, cell-based, P. falciparum Indochina, OD700, 18 h (AID 1157). Conditions: P. falciparum Indochina infected erythrocytes, osmotic lysis OD700, 18 h; higher = more signal, called active from +8 up or from −8 down.
The nature of test [7]: modulators of S6 phosphorylation in cells, primary screen, cell-based, A549, cytoblot, luminescence, serum-stimulated (AID 1158).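 Also: serum-stimulated A549 lung adenocarcinoma cells; signal is phosphorylated S6 detected by cytoblot immunostaining with HRP secondary.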 As to conditions: A549 phospho-S6 cytoblot, 5 h, higher = more signal.
In test [8] the target is NADPH oxidase 2 (Homo sapiens) (UniProt P04839). Briefly: NOX2-dependent H2O2 signal modulators, primary screen, NOX inhibitor project, cell-based, HEK293-NOX2, PMA-stimulated, Amplex Red fluorescence (AID 1159). Also: test concentration not given here. Conditions: 45 min, higher = more signal, called active from +8 up or from −8 down.
Chain of NADPH oxidase 2 (Homo sapiens) (P04839 whole entry, looked up): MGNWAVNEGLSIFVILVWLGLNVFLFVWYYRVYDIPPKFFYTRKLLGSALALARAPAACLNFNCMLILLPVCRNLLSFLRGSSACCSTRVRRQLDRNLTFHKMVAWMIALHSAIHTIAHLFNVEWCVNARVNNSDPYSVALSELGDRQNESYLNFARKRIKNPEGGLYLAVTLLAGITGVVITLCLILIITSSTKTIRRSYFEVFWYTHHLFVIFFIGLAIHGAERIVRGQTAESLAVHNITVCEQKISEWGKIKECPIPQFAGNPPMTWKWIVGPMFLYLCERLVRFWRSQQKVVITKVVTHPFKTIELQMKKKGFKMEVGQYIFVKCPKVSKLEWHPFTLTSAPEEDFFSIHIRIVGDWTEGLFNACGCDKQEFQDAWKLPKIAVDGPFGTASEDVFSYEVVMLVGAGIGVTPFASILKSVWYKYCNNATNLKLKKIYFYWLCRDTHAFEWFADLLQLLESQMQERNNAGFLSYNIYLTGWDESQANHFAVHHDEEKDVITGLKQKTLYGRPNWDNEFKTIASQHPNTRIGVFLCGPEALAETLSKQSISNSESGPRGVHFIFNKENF
In test [9] the target is NADPH oxidase 4 (Homo sapiens) (UniProt Q9NPH5). As to the kind of experiment: NOX4-dependent H2O2 signal modulators, primary screen, NOX inhibitor project, cell-based, HEK293-NOX4, tetracycline-induced, Amplex Red fluorescence (AID 1160). As to conditions: 45 min, higher = more signal, called active from +8 up or from −8 down.
Chain of NADPH oxidase 4 (Homo sapiens) (Q9NPH5 whole entry, looked up): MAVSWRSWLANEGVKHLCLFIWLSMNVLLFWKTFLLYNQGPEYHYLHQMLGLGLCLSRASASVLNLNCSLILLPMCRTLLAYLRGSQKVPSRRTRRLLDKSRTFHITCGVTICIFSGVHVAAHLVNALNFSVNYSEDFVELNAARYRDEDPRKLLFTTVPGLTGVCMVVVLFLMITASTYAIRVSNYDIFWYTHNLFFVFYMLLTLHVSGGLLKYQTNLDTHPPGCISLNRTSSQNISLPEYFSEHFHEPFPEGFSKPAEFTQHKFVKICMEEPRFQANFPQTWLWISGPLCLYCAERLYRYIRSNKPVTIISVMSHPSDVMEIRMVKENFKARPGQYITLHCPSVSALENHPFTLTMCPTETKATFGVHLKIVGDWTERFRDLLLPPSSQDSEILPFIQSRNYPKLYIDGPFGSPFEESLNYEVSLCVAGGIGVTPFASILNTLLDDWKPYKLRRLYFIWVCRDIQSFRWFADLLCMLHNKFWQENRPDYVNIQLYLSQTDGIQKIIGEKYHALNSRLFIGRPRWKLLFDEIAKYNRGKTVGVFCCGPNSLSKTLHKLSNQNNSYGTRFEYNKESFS
Test [10] addresses NADPH oxidase 5 (Homo sapiens) (UniProt Q96PH1). Briefly: NOX5-dependent H2O2 signal modulators, primary screen, NOX inhibitor project, cell-based, HEK293-NOX5, Amplex Red fluorescence (AID 1161). As to conditions: HEK293-NOX5, ionomycin, 45 min, higher = more signal.
Test [11] can be described thus: A549 cell viability effects, profiling panel, calcein-AM fluorescence, 48 h, basal (AID 1162). Also: test concentration not given here. As to conditions: higher = more signal.
Test [12] in a line: adipocyte viability effects, profiling panel, cell-based, 3T3-L1 adipocytes, calcein-AM fluorescence, 48 h, basal (AID 1163). Also: test concentration not given here. As to conditions: 3T3-L1 adipocytes viability, higher = more signal.
The nature of test [13]: HepG2 cell viability effects, profiling panel, calcein-AM fluorescence, 48 h, basal (AID 1164). Also: test concentration not given here. Conditions: higher = more signal.
Test [14] is described as follows: MM1S cell viability effects, profiling panel, calcein-AM fluorescence, 48 h, basal (AID 1165).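 Also: viability of MM1S multiple myeloma cells under basal unstimulated conditions; test concentration not given here.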 As to conditions: higher = more signal.
The nature of test [15]: basal RPMI8226 viability, no added stimulus, profiling panel, cell-based, calcein-AM fluorescence, 48 h, PK04 Diversity Set (AID 1166).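 Also: cells grown under basal conditions without added stimulus; test concentration not given here.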 Conditions: RPMI8226 myeloma viability, higher = more signal.
A short description of test [16]: basal HepG2 mitochondrial membrane potential changes, profiling panel, cell-based, JC-1 fluorescence, 24 h, 100 nL compound (AID 1167). Also: test concentration not given here. Conditions: higher = more signal.
A short description of test [17]: basal 3T3-L1 adipocyte mitochondrial potential changes, profiling panel, cell-based, JC-1 fluorescence, 3T3-L1 adipocytes, 24 h, 100 nL compound (AID 1168). Also: test concentration not given here. Conditions: JC-1 mitochondrial fluorescence, higher = more signal, called active from +8 up or from −8 down.
The nature of test [18]: basal RPMI8226 mitochondrial membrane potential changes, profiling panel, cell-based, JC-1 fluorescence, 24 h, 100 nL compound (AID 1169). Also: test concentration not given here. As to conditions: RPMI8226 myeloma, JC-1 mitochondrial potential fluorescence, higher = more signal.
Test [19] is described as follows: basal MM1S mitochondrial membrane potential changes, profiling panel, cell-based, JC-1 fluorescence, 24 h, 100 nL compound (AID 1170). Also: test concentration not given here. As to conditions: higher = more signal.
Test [20] can be described thus: A549 lung cancer cell viability effects, profiling panel, resazurin fluorescence, 24 h, PK04 Diversity Set (AID 1171). Also: test concentration not given here. Conditions: higher = more signal, called active from +8 up or from −8 down. A general note: The colour change of resazurin is a common sign of viable cells or microbes.

Chain of NADPH oxidase 5 (Homo sapiens) (Q96PH1 whole entry, looked up): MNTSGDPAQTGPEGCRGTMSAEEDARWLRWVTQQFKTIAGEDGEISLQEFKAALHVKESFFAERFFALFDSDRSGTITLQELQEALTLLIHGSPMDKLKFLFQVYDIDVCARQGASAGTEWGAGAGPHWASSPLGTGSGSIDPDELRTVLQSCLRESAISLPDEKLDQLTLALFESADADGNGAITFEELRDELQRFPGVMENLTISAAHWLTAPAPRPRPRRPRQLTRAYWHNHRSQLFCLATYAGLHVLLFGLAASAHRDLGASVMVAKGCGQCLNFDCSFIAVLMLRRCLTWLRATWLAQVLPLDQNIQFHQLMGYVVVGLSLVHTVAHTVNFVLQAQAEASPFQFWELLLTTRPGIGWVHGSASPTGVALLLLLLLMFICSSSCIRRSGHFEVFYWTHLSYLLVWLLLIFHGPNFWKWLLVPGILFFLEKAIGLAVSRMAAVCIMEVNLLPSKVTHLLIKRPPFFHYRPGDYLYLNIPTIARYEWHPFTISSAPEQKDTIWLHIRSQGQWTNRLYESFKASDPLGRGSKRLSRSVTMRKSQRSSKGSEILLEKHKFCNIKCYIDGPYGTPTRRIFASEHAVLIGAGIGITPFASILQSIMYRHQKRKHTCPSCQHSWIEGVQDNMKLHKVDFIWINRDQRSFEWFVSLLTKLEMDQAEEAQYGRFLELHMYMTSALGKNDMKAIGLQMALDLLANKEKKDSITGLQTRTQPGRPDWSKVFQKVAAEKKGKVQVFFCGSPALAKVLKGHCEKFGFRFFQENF

In the case of `Cc1ccccc1C(O)C1C=CC2C(=O)N(C)C(=O)C2N1N1CCCCC1` (stereo not given), the z-score in [1] was -1.52 (inactive); in test [3] it was 0.234 (inactive); in test [4], 0.479 (inactive); in test [5], 0.126 (inactive); in [6] it was 1.02 (inactive); in [7], -0.467. Also, the z-score in test [8] was -0.182 (inactive); in test [9], 0.0457 (inactive); in [10] it was -1.46; in [11] it was -0.578; in test [12], -1.18; in test [13], -0.979. Besides, the z-score in test [14] was -0.587; in test [15], -0.436; in test [16], -1.64; in test [17] it was -1.01 (inactive); in test [18] it was 0.207; in test [19], 0.201. Also, the z-score in test [20] is -0.464 (inactive). The compound further showed a composite z-score in test [2] of 0.563.

Regarding `COc1ccc([Si](C)(C)[C@@H]2[C@@H](CCn3cc([C@H](O)c4ccccc4)nn3)O[C@]3(C(=O)N(Cc4cccc(N5CCOC5=O)c4)c4ccccc43)[C@H]2C)cc1`, the z-score in test [1] was 1 (inactive); in test [3], 26.3 (active); in test [4] it was 12.8 (active); in [5], 1.33 (inactive); in [6] it was 1.68 (inactive); in [7], 0.324. Moreover, the z-score in test [8] was -0.662 (inactive); in test [9], 2.29 (inactive); in [10], 1.84; in [11], 1.6; in [12], -0.392; in test [13], 1.31. Besides, the z-score in [14] is -2.15; in [15], 0.274; in test [16] it was 1.84; in test [17] it was 2.73 (inactive); in [18], -0.671; in [19], -0.0958. Besides, the z-score in test [20] is 0.181 (inactive). This compound also registered a composite z-score in [2] of -0.328.

Consider `COc1ccc([Si](C)(C)[C@@H]2[C@@H](CC(=O)N3CCC[C@H]3CO)O[C@]3(C(=O)N(C)c4c(Br)cc(C)cc43)[C@H]2C)cc1`, for which the z-score in [1] was -0.674 (inactive); in test [3] it was 5.59 (inactive); in [4], 0.576 (inactive); in test [5], 0.405 (inactive); in test [6] it was 0.768 (inactive); in test [7] it was -0.415. In addition, the z-score in [8] was 1.73 (inactive); in test [9] it was 1.17 (inactive); in test [10] it was 3.69; in [11], 0.49; in test [12], 0.406; in test [13], 1.03. The z-score was -0.929 in [14]; -1.04 in test [15]; 1.02 in test [16]; 0.0349 (inactive) in test [17]; -0.489 in test [18]; -0.0745 in [19]. The z-score in test [20] was 0.206 (inactive). Further, the composite z-score in [2] was -0.251.

In the case of `O=C1OCCC=C[C@H]2OC34C=CCN(c5ccc6ccccc6c5)C(=O)[C@H]3N(CCCCCO)C(=O)[C@@H]4C12` (stereo not given in full), the z-score in test [1] is 1.3 (inactive); in test [3], 3.56 (inactive); in test [4] it was 0.526 (inactive); in [5], 2 (inactive); in [6], 0.599 (inactive); in test [7], -0.37. The z-score in test [8] is 1.95 (inactive); in test [9] it was 0.913 (inactive); in test [10], 2.57; in test [11], 0.32; in test [12], -0.691; in test [13], 1.84. The z-score is 1.35 in test [14]; 0.0492 in test [15]; 1.53 in test [16]; -0.279 (inactive) in test [17]; -0.0802 in test [18]; -0.0576 in [19]. In addition, the z-score in test [20] was 0.384 (inactive). In test [2], this compound returned a composite z-score of 0.831.

As for `CCOC(=O)C[C@H]1[C@H](OC(=O)c2ccccc2-c2ccccc2)[C@@H](NC(=O)Cc2ccc(OC)cc2)c2cc(OCCCO)ccc2N1C(=O)c1ccccc1`, the z-score in [1] was -1.14 (inactive); in test [3] it was 1.57 (inactive); in test [4] it was 0.316 (inactive); in [5] it was 0.432 (inactive); in [6] it was 0.208 (inactive); in test [7], -0.127. The z-score in [8] was 1.02 (inactive); in test [9] it was 1.15 (inactive); in test [10], -0.26; in test [11], 0.369; in test [12], -0.8; in test [13] it was 0.41. For the same compound, the z-score in [14] was -0.0609; in test [15], 0.0629; in test [16], 0.915; in [17] it was 0.0962 (inactive); in [18] it was -0.0457; in test [19] it was 0.213. Also, the z-score in [20] is 0.407 (inactive). The composite z-score in test [2] is -0.0877.

On to `CC(C)C(=C=CC[C@H](O)c1ccccc1OCCO)C[C@H](O)c1ccccn1`, for which the z-score in test [1] was 0.843 (inactive); in [3], 4.75 (inactive); in test [4] it was 0.673 (inactive); in [5] it was 2.42 (inactive); in test [6], 0.454 (inactive); in test [7], 1.16. In addition, the z-score in test [8] was -0.222 (inactive); in [9], -0.323 (inactive); in test [10], -1.28; in test [11] it was 0.82; in [12], -0.27; in test [13], 1.33. Further, the z-score in test [14] is 0.198; in test [15], 0.0964; in test [16], 0.714; in test [17], 0.085 (inactive); in test [18], -0.332; in [19], -1.3. Also, the z-score in [20] is -0.607 (inactive). Moreover, the composite z-score in test [2] amounted to 0.129.

With `CCCCC=C[C@@H](NC(=O)c1ccco1)c1ccccc1`, the z-score in [1] is -1.24 (inactive); in [3], 1.02 (inactive); in test [4] it was 0.941 (inactive); in test [5], -0.279 (inactive); in test [6], 0.813 (inactive); in test [7], 0.782. Besides, the z-score was -0.226 (inactive) in [8]; 0.76 (inactive) in test [9]; 1.01 in test [10]; -1.08 in [11]; -0.872 in test [12]; 0.264 in test [13]. The z-score is -0.499 in test [14]; -1.16 in test [15]; 0.989 in test [16]; 0.0899 (inactive) in [17]; 0.112 in test [18]; -1.05 in test [19]. Besides, the z-score in test [20] is 0.335 (inactive). In [2], this compound gave a composite z-score of 0.0701.

For the compound `CC(=CC1CCCCC1)[C@@H](NC(=O)c1ccc(C(F)(F)F)cc1)c1ccc(-c2ccccc2)cc1`, the z-score in test [1] is -2.14 (inactive); in [3] it was 3.47 (inactive); in test [4], 1.03 (inactive); in test [5] it was 0.482 (inactive); in [6], 0.813 (inactive); in test [7], 0.299. The z-score in test [8] is -0.709 (inactive); in test [9] it was -0.683 (inactive); in test [10] it was 0.0858; in test [11], -0.165; in test [12], -0.791; in [13], -0.839. In addition, the z-score in test [14] was -1.5; in test [15] it was -2.06; in test [16], -2.33; in test [17], -1.09 (inactive); in [18], -0.515; in [19], -0.693. In addition, in test [20], the z-score was 0.334 (inactive). Further, in [2], the composite z-score was 0.117.

Regarding `O=C1O[C@H](c2ccccc2)[C@H](c2ccccc2)N2[C@H]1[C@@H](C(=O)O)[C@]1(C(=O)Nc3ccc(C#CC4=CCCCC4)cc31)[C@H]2c1ccc(OCCO)cc1`, the z-score is -0.915 (inactive) in [1]; 0.381 (inactive) in test [3]; -0.97 (inactive) in test [4]; -9.89 (active) in test [5]; -0.969 (inactive) in test [6]; 0.333 in test [7]. For the same compound, the z-score is 1.19 (inactive) in [8]; -0.768 (inactive) in [9]; 1.37 in test [10]; 0.199 in [11]; -0.774 in test [12]; 0.122 in [13]. For the same compound, the z-score in test [14] is -2.72; in test [15] it was -4.06; in test [16], -4.3; in test [17] it was -3.28 (inactive); in test [18], -0.949; in [19], -1.53. Besides, in test [20], the z-score was 0.729 (inactive). In test [2], this compound gave a composite z-score of 0.167.
